Laboratory results: ChEMBL document CHEMBL4513216, “Probing the Open Global Health Chemical Diversity Library for Multistage-Active Starting Points for Next-Generation Antimalarials” (ACS Infect Dis, 2020)
The campaign covered roughly 69,000 compounds. About 8,600 (12%) showed an effect of 50% or more. The full list was thinned out, with strong results kept by preference.

Each compound was assayed on Plasmodium berghei (assay: Screen against P. berghei liver stage (PbLuc), transformed with Luciferase, at 10uM). Conditions: tested at 10 uM.
Type: functional, HepG2
`CCn1cnnc1C1CCN(C(=O)c2ccoc2C)CC1` gave an INHIBITION of -5.07%. Compound `CCOC(=O)c1sc2ccsc2c1CNC(=O)CC` has an INHIBITION of 57.2%. In the case of `Cc1nn(C)c(N(C)C)c1CNCC(O)COc1ccccc1` (configuration not stated), the INHIBITION is reported as -56.9%. Work on `N#Cc1ccc(CNC(=O)NC2CCN(c3ncccn3)CC2)cc1` yielded an INHIBITION of 23.3%. `CNc1cnc(CC2COCCN(CCOc3ccccc3)C2)cn1` (configuration not stated) showed an INHIBITION of 39.7%. `Cn1nccc1C(=O)N1CCCN(CCCc2ccccc2)CC1` was tested, and the INHIBITION was -16.8%. In the case of `CNC(=O)C(C)(C)N(C)C(=O)c1cc(COc2ccccc2OC)[nH]n1`, the INHIBITION is reported as -4.23%. With `CCOCC1CN(C(=O)c2ccoc2)Cc2cnn(C)c21` (configuration not stated) the INHIBITION was 15.6%. `Cc1ccccc1-n1cc(-c2ccnc(N[C@H](CO)C(C)C)n2)cn1` was tested, and the INHIBITION was 68.2%. Work on `O=C(NCC1(O)CCc2ccccc2C1)c1cccs1` (configuration not stated) yielded an INHIBITION of 36.3%. For `COc1cc2c(cc1OC)C(=O)C(Sc1nnc(C)o1)C2` (configuration not stated), the INHIBITION was 27.5%. With `CCNC(=O)c1ccc2c(c1)nc1n2CCN(Cc2ccco2)C1` the INHIBITION was -9.48%. With `CCNc1ncc(C(=O)NC2CCC(n3cnnc3)CC2)cn1` (configuration not stated) the INHIBITION was 37.7%. `O=C(NCc1ccccn1)[C@@H]1CC[C@@H]2[C@@H](CCN2c2ncc(F)cn2)O1` showed an INHIBITION of 40.4%. With `Cc1nn(C)c(C)c1C1CCCN1C(=O)c1nccnc1N` (configuration not stated) the INHIBITION was 12.7%. `CNc1cc(CCNC(=O)C2CCCC2)nc(-c2ccccn2)n1` showed an INHIBITION of -9.34%. With `COc1cc(Br)c(CNC2CCCNC2=O)cc1OC` (configuration not stated) the INHIBITION was 36.5%. In the case of `O=C(N[C@@H]1CCN(Cc2ccc(F)cc2F)C[C@H]1O)c1cccnc1`, the INHIBITION is reported as -26.8%. In the case of `CC1CCN(c2ccc(NC(=O)CCn3cccn3)cc2)CC1`, the INHIBITION is reported as 11.3%. `CC(C)NC(=O)N1CCC[C@H]1C(=O)NCCCc1cnn(C)c1` gave an INHIBITION of -34.6%. `CN(C)CCN1C(=O)CCCC12CCCN(Cc1ccc[nH]1)C2` (configuration not stated) showed an INHIBITION of 26%. For `CC(C)C(=O)NCC(=O)N1CCC2(CC1)c1ccccc1[C@@H](N)[C@@H]2O`, the INHIBITION was -26.1%. `CN1CCN(c2cc(CNC(=O)c3cccnc3O)ccn2)CC1` showed an INHIBITION of 18.36%. `CCS(=O)(=O)N1CCCCC1c1nc(C(C)C)no1` (configuration not stated) gave an INHIBITION of 57.3%. `COCC(=O)N1CCN(C(=O)C2(c3ccc(C)c(OC)c3)CC2)CC1` gave an INHIBITION of 50.9%. Work on `Cc1nnc(NC(=O)NCCN(C(=O)OC(C)(C)C)C2CC2)s1` yielded an INHIBITION of 4.34%. With `CC(=O)c1ccn(CC(=O)Nc2nn(CC3CC3)c3ccccc23)n1` the INHIBITION was 71.9%. `Cc1csc(C(C)(C)NCc2ncc(-c3ccccc3)o2)n1` showed an INHIBITION of -20.3%. `Cc1ccc(-c2ccnc(N3CCC4(CC3)CNC(=O)C4)n2)c(C)n1` was tested, and the INHIBITION was 68.9%. With `CC(C)C(C(=O)N1CCCN(Cc2nccn2C)CC1)N1CCCC1` (configuration not stated) the INHIBITION was 11.6%. Work on `COCCN1CCC(c2nc3c([nH]2)CCCNC3=O)CC1` yielded an INHIBITION of 44%. `COc1ccccc1OC1CCN(C(=O)c2cnc(C)s2)CC1` showed an INHIBITION of 12.7%. In the case of `c1ccc(CCCN2CCCC2Cn2cncn2)cc1` (configuration not stated), the INHIBITION is reported as -25.9%. `CC1CCCN(Cc2ccc(OCc3nccn3C)cc2)C1` (configuration not stated) was tested, and the INHIBITION was 33.3%. `Cc1cc(C)nc(C2(C)CCCN2CCO)n1` (configuration not stated) gave an INHIBITION of -4.6%. `CC(C)NC(=O)[C@H]1CCS(=O)(=O)[C@@H]2CN(c3ncc(F)cn3)C[C@H]12` gave an INHIBITION of -13%. With `COCC(=O)N1CCC2(CCc3ccc(F)cc32)CC1` the INHIBITION was -30%. `Cn1ccc(C(=O)NCc2ccc(CN3CCCCC3)cc2)cc1=O` gave an INHIBITION of -19.9%. For `Cc1cn2c(n1)CCC(NC(=O)c1nc(C)ncc1Cl)C2` (configuration not stated), the INHIBITION was 30.3%. `CCNC(=O)CN(CC)C(=O)Cc1csc(C(C)C)n1` showed an INHIBITION of 81.6%. With `CCOCCCC(=O)Nc1cc(C(N)=O)ccc1N1CCCCC1` the INHIBITION was 72.1%. Work on `Cc1cc(NC(N)=O)ccc1C(=O)N(C)C` yielded an INHIBITION of 61%. Work on `N#Cc1ccc(N2CCC(NS(=O)(=O)c3cccs3)CC2)c(F)c1` yielded an INHIBITION of 20.9%. `Cc1n[nH]c(C)c1-c1cnc(C2CCN(S(C)(=O)=O)CC2)cn1` was tested, and the INHIBITION was 11.1%. `Cc1cc(O)cc(=O)n1CCCC(=O)Nc1n[nH]c2cc(Br)ccc12` was tested, and the INHIBITION was 3.93%. `c1ccc(CN2Cc3nccn3CC(Cn3cccn3)C2)nc1` (configuration not stated) showed an INHIBITION of 56.6%. `CC1CCN(c2nc(O)cc(C3CC(=O)N(C4CCCCC4)C3)n2)CC1` (configuration not stated) gave an INHIBITION of 11.475%. Compound `Cc1nc(CCNC2CCN(Cc3ccccc3)C2)sc1C` (configuration not stated) has an INHIBITION of 40.5%. `CC(=O)NC[C@H]1COCc2nc3c(C)cccc3n21` was tested, and the INHIBITION was 46.4%. With `CCCC(=O)NCc1cccc(C(=O)OC)c1` the INHIBITION was 51.4%. With `NC(=O)c1nc(COc2ccc3c(c2)OCO3)no1` the INHIBITION was -83.7%. `O=C(NCCCNC(=O)c1cccc(O)c1)Nc1ccc(F)cc1F` gave an INHIBITION of -4.74%.
